Consider 13 compounds from PubChem BioAssay (NCI).

This is part of a sample that, as a whole, favours compounds with a hit. Of some 83,000 tested, about 20% had one in any assay.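 Single-concentration screen, 48 h exposure, 96-well plates. Endpoint: percent growth. Below 10 = active.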 Unmarked numbers belong to inactive results. Active and inactive are the calls of the source.

One experiment relates to SF-539 CNS. Nature of the experiment: NCI-60 one-dose screen, 48 h (100 = growth as untreated, 0 = no growth, -100 = all killed). Particulars: 10 µM unless noted.
As for `COC(=O)c1cccc(NC2=C(Cl)C(=O)c3nc(C)ccc3C2=O)c1`, the growth is 111%.

`O=C1Nc2cc(Cl)ccc2/C1=C\c1ccc(OCc2ccccc2)cc1`: the growth was 94.5%.

With `Cc1ccc(-c2csc(N/N=C/c3cccs3)n2)cc1`, the growth is 104%. `O=[N+]([O-])c1ccc(NC(=S)NNC(=S)Nc2ccc(Br)cc2)cc1`: the growth was 95.2%.

The next experiment has as its system UACC-257 melanoma. The experiment is described as above. The settings on record: 10 µM unless noted.
`NC(=O)n1c(=O)n(-c2cccc(C(F)(F)F)c2)c(=O)c2cc(-c3ccc(F)cc3F)ccc21`: the growth is -13.5% (active). In the case of `O=C1CSC(c2cn(-c3ccccc3)nc2-c2ccc(Cl)cc2)N1c1ccccc1` (stereo not drawn), the growth was 102%. As to `COc1ccc(/C=N/NC(=O)CSc2nc(-c3cnccn3)cc(-c3cccs3)c2C#N)cc1`, the growth was 95.9%.

With `C#Cc1cc(OC)c(C(=O)Nc2ccc(F)cc2C(=O)Nc2cccc(S(=O)(=O)C(F)(F)F)c2)cn1`, the growth is 55.7%.

For `CN1c2ccccc2Sc2cc(/C=N/Nc3ccnc4cc(Cl)ccc34)ccc21`, the growth was 96.3%. For the compound `O=C(/C=C/c1cccc(F)c1)c1cccc(OCCCOc2cccc(C(=O)/C=C/c3cccc(F)c3)c2)c1`, the growth was 107%.

As to `CN1CCN(Cc2ccc(NC(=O)c3cncc(C#Cc4cnc(N)nc4)c3)cc2C(F)(F)F)CC1`, the growth was 22.1%. As for `O=C(CSc1nc2ccccc2c(=O)n1-c1ccc(Cl)c(Cl)c1)Nc1ccc(S(=O)(=O)Nc2ccc(Cl)nn2)cc1`, the growth is 93.5%. Still for that read-out and setting: then `Cc1[nH]c(C(=O)Nc2ccc(C(N)=O)cc2N2CCOC(C)C2)c(Cl)c1Cl` (stereo not drawn), with 108%.
